Measured values from PubChem BioAssay (Tox21).
Where “and” joins values, the source holds several entries; their conditions need not be identical. Equal values may be shown once. Records with an inconclusive call do not appear. Where a call stands in place of a potency, no number is given. Some structures have more than one record in an assay (separate samples or runs), and their calls can disagree. Calls of active or inactive are those of the source. Unless noted, calls come from the whole dose curve; as a rule, active = well fitted curve in the direction sought with a large enough effect in the repeat runs; inconclusive = weak or mixed curves; inactive = no such curve, though single readings can be large; an effect the other way counts as inactive or inconclusive.

What was measured:
[1] = target: Acetylcholinesterase (Homo sapiens) (UniProt P22303); test: Acetylcholinesterase (AChE) small molecule antagonists: enzyme-based qHTS assay with human liver microsomes (AID 1347399; calls by dose curve; note: nearly all actives have a fitted effect of over 60% in size); settings: Potency: qHTS inhibition
Summary of the method: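 Recombinant human AChE (50 mU/mL in the enzyme mix) and human liver microsomes (0.25 mg/mL final) were preincubated with compound and NADPH (0.25 mg/mL final) for 30 min at 37 C. Acetylthiocholine/DTNB was then added; thiocholine was read colorimetrically after 10 min at room temperature.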

[2] = target: Cytochrome P450 2D6 (Homo sapiens) (UniProt P10635); test: Cytochrome P450 Family 2 Subfamily D Member 6 (CYP2D6) small molecule antagonists: luciferase reporter qHTS assay (AID 1671196); note: nearly all actives have a fitted effect of over 50% in size; for activity change, negative = inhibition: series mostly up to about 120 µM
Summary of the method: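 Test chemicals meet CYP2D6 plus proluciferin substrate (10 min, RT); NADPH regenerating solution then drives turnover for 1 h. Detection reagent halts the reaction; luminescence measured after 20 min.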

[3] = target: Cytochrome P450 2C19 (Homo sapiens) (UniProt P33261); test: Cytochrome P450 Family 2 Subfamily C Member 19 (CYP2C19) small molecule antagonists: luciferase reporter qHTS assay (AID 1671197); note: nearly all actives have a fitted effect of over 65% in size; for activity change, negative = inhibition: series mostly up to about 120 µM
Summary of the method: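 CYP2C19 P450-Glo, 1536-well qHTS. Cpd + enzyme/proluciferin substrate 10 min RT; + NADPH regen, 37C 1 h; stop with luciferin detection reagent, 20 min RT, luminescence (RLU). Pos ctrl ketoconazole.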

[4] = target: Cytochrome P450 2C9 (Homo sapiens) (UniProt P11712); test: Cytochrome P450 Family 2 Subfamily C Member 9 (CYP2C9) small molecule antagonists: luciferase reporter qHTS assay (AID 1671198); note: nearly all actives have a fitted effect of over 50% in size; for activity change, negative = inhibition: series mostly up to about 120 µM
Summary of the method: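 CYP2C9 activity was measured with a P450-Glo proluciferin substrate. Enzyme–substrate mix was held with compound for 10 min at room temperature, then NADPH regeneration solution was added for 1 h at 37C. Luciferin product was read as luminescence.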

[5] = target: Cytochrome P450 3A4 (Homo sapiens) (UniProt P08684); test: Cytochrome P450 Family 3 Subfamily A Member 4 (CYP3A4) small molecule antagonists: luciferase reporter qHTS assay (AID 1671201); note: nearly all actives have a fitted effect of over 50% in size; for activity change, negative = inhibition: series mostly up to about 120 µM
Summary of the method: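 Recombinant human CYP3A4 converts a proluciferin substrate to luciferin over 1 h at room temperature after NADPH regeneration solution is added (compound preincubated 10 min); detection reagent stops reaction, luminescence read 20 min later as relative units.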

[6] = target: Cytochrome P450 1A2 (Homo sapiens) (UniProt P05177); test: Cytochrome P450 Family 1 Subfamily A Member 2 (CYP1A2) small molecule antagonists: luciferase reporter qHTS assay (AID 1671199); note: nearly all actives have a fitted effect of over 50% in size; for activity change, negative = inhibition: series mostly up to about 120 µM
Summary of the method: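 Steps: enzyme-substrate mix dispensed; test compounds and furafylline control pinned in; 10 min room temperature; NADPH regeneration solution added, 1 h; reaction stopped with luciferin detection reagent; luminescence read after 20 min.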

[7] = target: Voltage-gated inwardly rectifying potassium channel KCNH2 (Homo sapiens) (UniProt Q12809); test: Human Ether-a-go-go-Related Gene (hERG) channel small molecule antagonists: fluorescence cell-based qHTS assay (AID 1671200); note: nearly all actives have a fitted effect of over 50% in size; for activity change, negative = inhibition: series mostly up to about 77 µM
Summary of the method: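 Thallium flux as potassium surrogate: FluxOR II dye loaded 1 h at room temperature into hERG-expressing U2OS cells, then stimulus buffer added after 10 min. Kinetic 480 nm excitation/540 nm emission read, 2 min.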
Potency is the fitted concentration of half-maximal effect.

Chain of Voltage-gated inwardly rectifying potassium channel KCNH2 (Homo sapiens) (Q12809 whole entry, looked up): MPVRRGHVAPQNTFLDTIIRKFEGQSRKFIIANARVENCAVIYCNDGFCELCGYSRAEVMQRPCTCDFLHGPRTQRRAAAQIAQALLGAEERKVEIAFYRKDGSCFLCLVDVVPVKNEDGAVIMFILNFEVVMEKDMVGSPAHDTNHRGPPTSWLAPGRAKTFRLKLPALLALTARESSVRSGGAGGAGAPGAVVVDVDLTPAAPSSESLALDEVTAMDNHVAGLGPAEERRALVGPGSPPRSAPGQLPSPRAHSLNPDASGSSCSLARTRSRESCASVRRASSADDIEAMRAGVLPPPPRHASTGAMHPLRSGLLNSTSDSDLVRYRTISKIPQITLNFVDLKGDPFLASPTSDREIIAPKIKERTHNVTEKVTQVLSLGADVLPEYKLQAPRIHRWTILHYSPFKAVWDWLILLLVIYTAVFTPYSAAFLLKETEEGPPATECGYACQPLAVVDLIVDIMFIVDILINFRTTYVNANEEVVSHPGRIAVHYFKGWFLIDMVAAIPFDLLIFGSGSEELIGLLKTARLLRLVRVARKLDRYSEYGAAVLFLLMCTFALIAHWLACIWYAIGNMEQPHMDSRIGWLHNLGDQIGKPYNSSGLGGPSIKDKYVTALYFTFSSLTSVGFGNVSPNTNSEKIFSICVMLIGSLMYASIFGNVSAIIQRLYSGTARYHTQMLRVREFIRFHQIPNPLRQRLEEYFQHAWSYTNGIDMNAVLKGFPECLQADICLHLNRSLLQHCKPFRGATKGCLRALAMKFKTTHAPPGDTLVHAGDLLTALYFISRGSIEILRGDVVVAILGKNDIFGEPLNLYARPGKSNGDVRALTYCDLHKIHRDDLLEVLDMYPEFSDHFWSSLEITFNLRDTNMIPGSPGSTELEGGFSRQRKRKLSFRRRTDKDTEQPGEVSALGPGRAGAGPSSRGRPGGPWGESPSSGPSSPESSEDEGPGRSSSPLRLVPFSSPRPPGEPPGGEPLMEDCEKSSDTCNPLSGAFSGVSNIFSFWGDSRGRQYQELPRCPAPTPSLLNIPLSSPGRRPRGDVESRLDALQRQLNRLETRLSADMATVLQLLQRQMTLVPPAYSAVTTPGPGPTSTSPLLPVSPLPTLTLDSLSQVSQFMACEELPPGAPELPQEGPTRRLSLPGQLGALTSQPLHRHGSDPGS
Chain of Cytochrome P450 2C9 (Homo sapiens) (P11712 whole entry, looked up): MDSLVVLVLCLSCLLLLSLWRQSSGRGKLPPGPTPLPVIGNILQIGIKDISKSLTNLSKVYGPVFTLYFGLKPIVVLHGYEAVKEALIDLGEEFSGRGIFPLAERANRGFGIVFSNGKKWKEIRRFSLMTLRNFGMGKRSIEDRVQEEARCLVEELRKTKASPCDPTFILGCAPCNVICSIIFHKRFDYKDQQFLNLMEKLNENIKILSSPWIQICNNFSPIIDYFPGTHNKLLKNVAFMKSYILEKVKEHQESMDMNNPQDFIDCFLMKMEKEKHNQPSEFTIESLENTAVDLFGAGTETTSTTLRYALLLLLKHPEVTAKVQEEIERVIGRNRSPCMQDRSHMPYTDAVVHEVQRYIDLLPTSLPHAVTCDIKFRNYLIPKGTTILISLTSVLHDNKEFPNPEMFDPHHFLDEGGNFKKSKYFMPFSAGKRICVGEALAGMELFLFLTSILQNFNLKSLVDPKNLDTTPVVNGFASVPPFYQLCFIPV
Chain of Cytochrome P450 2C19 (Homo sapiens) (P33261 whole entry, looked up): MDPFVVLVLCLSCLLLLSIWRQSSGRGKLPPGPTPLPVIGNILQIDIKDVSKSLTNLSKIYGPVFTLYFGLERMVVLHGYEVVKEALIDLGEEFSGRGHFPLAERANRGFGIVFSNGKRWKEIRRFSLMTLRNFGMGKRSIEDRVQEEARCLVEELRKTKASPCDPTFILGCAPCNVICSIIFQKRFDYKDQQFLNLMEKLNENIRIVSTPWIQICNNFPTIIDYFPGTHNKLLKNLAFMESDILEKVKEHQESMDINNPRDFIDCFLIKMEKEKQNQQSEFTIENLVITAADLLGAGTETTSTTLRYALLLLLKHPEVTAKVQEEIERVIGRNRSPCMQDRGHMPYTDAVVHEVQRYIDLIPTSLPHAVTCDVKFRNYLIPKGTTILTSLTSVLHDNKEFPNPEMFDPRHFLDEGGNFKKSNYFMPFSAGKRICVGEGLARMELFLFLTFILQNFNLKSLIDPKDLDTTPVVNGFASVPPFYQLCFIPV
Chain of Cytochrome P450 3A4 (Homo sapiens) (P08684 whole entry, looked up): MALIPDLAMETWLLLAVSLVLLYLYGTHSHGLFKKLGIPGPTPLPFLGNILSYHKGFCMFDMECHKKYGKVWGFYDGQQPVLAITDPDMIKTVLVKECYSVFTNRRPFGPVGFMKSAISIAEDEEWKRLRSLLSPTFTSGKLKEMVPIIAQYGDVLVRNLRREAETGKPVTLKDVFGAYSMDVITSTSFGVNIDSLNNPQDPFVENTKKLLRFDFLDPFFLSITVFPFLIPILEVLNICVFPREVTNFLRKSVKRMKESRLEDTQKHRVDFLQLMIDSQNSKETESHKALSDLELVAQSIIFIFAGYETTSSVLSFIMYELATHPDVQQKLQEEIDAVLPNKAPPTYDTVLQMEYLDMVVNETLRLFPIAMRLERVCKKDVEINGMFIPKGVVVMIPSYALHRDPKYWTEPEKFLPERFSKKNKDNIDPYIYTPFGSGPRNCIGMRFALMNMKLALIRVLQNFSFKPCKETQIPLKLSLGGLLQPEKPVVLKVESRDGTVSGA
Chain of Cytochrome P450 2D6 (Homo sapiens) (P10635 whole entry, looked up): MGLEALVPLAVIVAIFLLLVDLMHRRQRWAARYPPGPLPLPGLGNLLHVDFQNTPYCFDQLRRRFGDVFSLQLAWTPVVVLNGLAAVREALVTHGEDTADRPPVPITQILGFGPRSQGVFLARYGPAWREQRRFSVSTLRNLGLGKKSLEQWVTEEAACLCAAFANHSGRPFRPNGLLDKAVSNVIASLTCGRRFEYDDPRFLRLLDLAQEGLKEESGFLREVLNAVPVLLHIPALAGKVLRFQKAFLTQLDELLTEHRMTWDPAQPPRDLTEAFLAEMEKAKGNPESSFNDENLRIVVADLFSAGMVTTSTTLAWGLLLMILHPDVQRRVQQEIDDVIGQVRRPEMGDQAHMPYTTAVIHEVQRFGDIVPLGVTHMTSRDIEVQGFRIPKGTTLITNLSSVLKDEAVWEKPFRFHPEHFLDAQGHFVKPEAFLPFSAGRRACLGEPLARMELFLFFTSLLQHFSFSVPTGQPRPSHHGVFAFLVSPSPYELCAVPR
Chain of Cytochrome P450 1A2 (Homo sapiens) (P05177 whole entry, looked up): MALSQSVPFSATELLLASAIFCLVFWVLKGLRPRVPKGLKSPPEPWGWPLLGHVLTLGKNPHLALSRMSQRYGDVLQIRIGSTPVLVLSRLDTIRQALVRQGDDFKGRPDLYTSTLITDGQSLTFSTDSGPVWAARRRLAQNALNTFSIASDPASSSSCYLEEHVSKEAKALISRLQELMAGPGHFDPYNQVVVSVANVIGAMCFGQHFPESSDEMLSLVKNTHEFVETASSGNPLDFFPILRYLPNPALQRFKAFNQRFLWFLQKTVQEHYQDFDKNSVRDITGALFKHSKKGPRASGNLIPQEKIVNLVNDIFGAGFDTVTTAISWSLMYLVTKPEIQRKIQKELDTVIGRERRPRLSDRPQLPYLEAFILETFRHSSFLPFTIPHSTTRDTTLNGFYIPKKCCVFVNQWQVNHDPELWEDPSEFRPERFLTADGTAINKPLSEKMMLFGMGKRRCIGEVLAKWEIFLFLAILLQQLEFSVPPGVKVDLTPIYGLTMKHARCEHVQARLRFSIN
Chain of Acetylcholinesterase (Homo sapiens) (P22303 whole entry, looked up): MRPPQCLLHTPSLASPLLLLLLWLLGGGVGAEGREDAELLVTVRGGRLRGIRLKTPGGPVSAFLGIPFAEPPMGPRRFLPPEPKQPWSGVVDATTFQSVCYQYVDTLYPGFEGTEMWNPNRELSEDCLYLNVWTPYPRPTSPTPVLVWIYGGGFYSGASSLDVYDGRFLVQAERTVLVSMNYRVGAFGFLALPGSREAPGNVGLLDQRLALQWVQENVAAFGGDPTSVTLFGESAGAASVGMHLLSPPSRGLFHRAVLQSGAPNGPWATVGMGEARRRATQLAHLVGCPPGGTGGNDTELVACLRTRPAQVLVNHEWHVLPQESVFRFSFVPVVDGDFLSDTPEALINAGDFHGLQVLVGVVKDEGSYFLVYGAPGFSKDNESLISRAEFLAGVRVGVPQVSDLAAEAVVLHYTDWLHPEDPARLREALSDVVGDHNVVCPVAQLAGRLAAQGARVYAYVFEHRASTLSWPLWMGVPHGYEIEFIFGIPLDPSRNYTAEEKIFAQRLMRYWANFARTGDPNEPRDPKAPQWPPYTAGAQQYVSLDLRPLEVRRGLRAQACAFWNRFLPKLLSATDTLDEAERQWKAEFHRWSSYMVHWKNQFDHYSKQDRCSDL

Compound	Potency [1]	Potency [2]	Potency [3]	Potency [4]	Potency [5]	Potency [6]	Potency [7]	activity change, negative = inhibition [1]	activity change, negative = inhibition [6]
Cc1cc(C)cc(OP(=O)(Oc2cc(C)cc(C)c2)Oc2cc(C)cc(C)c2)c1	inactive	inactive	9.08 µM (active)	5.73 µM (active)	2.03 µM (active)	–	–	–	–
C=CCC1=C(C)C(OC(=O)C2C(C=C(C)C)C2(C)C)CC1=O (stereo unspecified)	inactive	30 µM (active)	1.69 µM (active)	–	–	25.9 µM (active)	29.2 µM (active)	–	–
CCOCCOC(C)=O	inactive	71 µM (active)	79.6 µM (active)	–	inactive	43.5 µM (active)	inactive	–	–
CCOP(=O)(NC(C)C)Oc1ccc(SC)c(C)c1 (stereo unspecified)	71 µM (active)	5.02 µM (active)	1.59 µM (active)	–	–	2.75 µM (active)	inactive	–	–
COP(=O)(OC)SCn1c(=O)oc2cc(Cl)cnc21	71 µM (active)	39.9 µM (active)	25.2 µM (active)	–	–	–	inactive	–	–
Oc1cc(Cl)c(Cl)c(Cl)c1	inactive	6.73 µM (active)	inactive	inactive	53.5 µM (active)	–	–	–	–
CCOC(=O)c1ccccc1S(=O)(=O)NC(=O)Nc1nc(Cl)cc(OC)n1	inactive	inactive	–	inactive	–	inactive	inactive	–	–
N#Cc1ccc(O)cc1	inactive	inactive	89.4 µM (active)	–	inactive	inactive	inactive	–	–
ClC1=C(Cl)[C@]2(Cl)[C@@H]3[C@@H](Cl)[C@H](Cl)C[C@@H]3[C@@]1(Cl)C2(Cl)Cl	inactive	inactive	inactive	–	inactive	inactive	inactive	–	–
CC1(C)C(/C=C(\Cl)C(F)(F)F)C1C(=O)OC(C#N)c1cccc(Oc2ccccc2)c1 (stereo unspecified)	inactive	inactive	8.09 µM (active)	–	inactive	–	inactive	–	–
CCCCCCCCCCCCBr	inactive	inactive	inactive	–	inactive	–	inactive	–	–
Clc1ccc(COC(Cn2ccnc2)c2ccc(Cl)cc2Cl)cc1 (stereo unspecified)	inactive	663 nM (active) and 224 nM (active) and 490 nM (active)	166 nM (active) and 89 nM (active) and 246 nM (active)	–	–	1.87 µM (active) and 1.78 µM (active) and 911 nM (active)	–	–	–
O=C(O)c1cc[c]([Hg][Cl])cc1	inactive	12.6 µM (active)	7.1 µM (active)	–	8.94 µM (active)	17.8 µM (active)	inactive	–	–
Cl/C=C\CCl	inactive	inactive	inactive	–	inactive	–	inactive	–	–
O=[N+]([O-])c1ccc(Oc2ccc(C(F)(F)F)cc2[N+](=O)[O-])cc1	inactive	22.4 µM (active)	0.894 µM (active)	–	inactive	31.7 µM (active)	6.16 µM (active)	–	–
Cc1c(Cl)c(=O)oc2cc(OP(=O)(OCCCl)OCCCl)ccc12	3.09 µM (active)	3.47 µM (active)	2.19 µM (active)	3.89 µM (active)	inactive	–	–	–	–
CCCCCCCCCCCCCN1CC(C)OC(C)C1 (stereo unspecified)	inactive	22.4 µM (active)	inactive	–	inactive	–	13.8 µM (active)	–	–
CCCCCCCCCCCCCCC(Br)C(=O)O (stereo unspecified)	inactive	inactive	inactive	–	inactive	–	inactive	–	–
COCC(=O)N(c1c(C)cccc1C)[C@H](C)C(=O)OC	inactive	inactive	79.6 µM (active)	–	inactive	–	inactive	–	–
CC(=O)c1cc(C(C)(C)C)cc2c1CCC2(C)C	inactive	inactive	inactive	–	inactive	31.7 µM (active)	inactive	–	–

Compound	Potency [1]	Potency [2]	Potency [3]	Potency [4]	Potency [5]	Potency [6]	Potency [7]	activity change, negative = inhibition [1]	activity change, negative = inhibition [6]
CCC(C)c1cc(C(C)(C)C)cc(-n2nc3ccccc3n2)c1O (stereo unspecified)	inactive	inactive	inactive	–	inactive	–	inactive	–	–
CC1(C)CN=C(NN=C(/C=C/c2ccc(C(F)(F)F)cc2)/C=C/c2ccc(C(F)(F)F)cc2)NC1	inactive	11.2 µM (active)	inactive	–	inactive	–	0.389 µM (active)	–	–
Oc1ccc2ccc3cccc4ccc1c2c34	inactive	inactive	20 µM (active)	–	31.7 µM (active)	0.894 µM (active)	inactive	–	–
COc1ccc(/C(=C/C(=O)N2CCOCC2)c2ccc(Cl)cc2)cc1OC	inactive	inactive	56.4 µM (active)	–	3.17 µM (active)	inactive	12.3 µM (active)	–	–
[Cl][Sn]([c]1ccccc1)([c]1ccccc1)[c]1ccccc1	–	0.952 µM (active)	6.74 µM (active)	–	7.56 µM (active)	–	2.08 µM (active)	0.0872% [at 23.6 µM] (inactive)	-2.03% [at 23.6 µM] (inactive)
O=CC(Br)(Br)Br	inactive	inactive	–	14.1 µM (active)	inactive	28.2 µM (active)	inactive	–	–
CC[C@H]1C[C@@H]2C[C@H]3c4[nH]c5ccc(OC)cc5c4CCN(C2)[C@@H]13	inactive	0.698 µM (active)	–	–	–	44.1 µM (active)	–	–	–
CNC(C)Cc1ccc2c(c1)OCO2 (stereo unspecified)	inactive	0.491 µM (active)	–	inactive	inactive	inactive	inactive	–	–
Cc1ccc(C(=O)Cl)cc1	inactive	inactive	–	inactive	–	inactive	inactive	–	–
BrCC(Br)c1ccccc1 (stereo unspecified)	inactive	12.6 µM (active)	–	–	inactive	–	inactive	–	–
C[C@]12CC[C@H](O)C[C@H]1CC[C@@H]1[C@@H]2C[C@@H](O)[C@]2(C)[C@@H](C3=CC(=O)OC3)CC[C@]12O	inactive	inactive	–	inactive	inactive	inactive	inactive	–	–
Cn1cc(C2=C(c3cn(C4CCN(Cc5ccccn5)CC4)c4ccccc34)C(=O)NC2=O)c2ccccc21	inactive	inactive	–	–	inactive	inactive	–	–	–
CCOC(=O)OC1=C(c2cc(C)ccc2C)C(=O)NC12CCC(OC)CC2 (stereo unspecified)	inactive	inactive	–	–	1.12 µM (active)	44.8 µM (active)	inactive	–	–
C[C@H]1O[C@@H](O[C@H]2[C@@H](O)C[C@H](O[C@H]3[C@@H](O)C[C@H](O[C@H]4CC[C@@]5(C)[C@H](CC[C@@H]6[C@@H]5CC[C@]5(C)[C@@H](C7=CC(=O)OC7)CC[C@]65O)C4)O[C@@H]3C)O[C@@H]2C)C[C@H](O)[C@@H]1O	inactive	inactive	–	inactive	inactive	–	inactive	–	–
O=c1c(C2CC(c3ccc(-c4ccc(Br)cc4)cc3)Cc3ccccc32)c(O)sc2ccccc12 (stereo unspecified)	inactive	inactive	–	–	inactive	inactive	inactive	–	–
Cc1cc(C(F)(C(F)(F)F)C(F)(F)F)ccc1NC(=O)c1cccc(I)c1C(=O)NC(C)(C)CS(C)(=O)=O	inactive	4.51 µM (active)	–	20.1 µM (active)	2.01 µM (active)	inactive	inactive	–	–
Oc1c(Cl)c(Cl)cc(Cl)c1Cl	inactive	inactive	–	21.8 µM (active)	inactive	–	inactive	–	–
CN(CCCC(=O)c1cccnc1)N=O	inactive	inactive	–	inactive	17.8 µM (active)	–	inactive	–	–
[CH3][Hg][Cl]	inactive	inactive	–	–	39.8 µM (active)	inactive	24.5 µM (active)	–	–
CC(C)CBr	inactive	inactive	–	inactive	inactive	inactive	inactive	–	–

Compound	Potency [1]	Potency [2]	Potency [3]	Potency [4]	Potency [5]	Potency [6]	Potency [7]	activity change, negative = inhibition [1]	activity change, negative = inhibition [6]
Clc1ccc(-c2ccccc2)cc1	inactive	inactive	–	–	inactive	39.9 µM (active)	inactive	–	–
N#CCc1ccc(Cl)cc1	inactive	inactive	–	inactive	inactive	–	inactive	–	–
ClC1=C(Cl)[C@]2(Cl)[C@H]3[C@H]([C@H]4C=C[C@H]3C4)[C@@]1(Cl)C2(Cl)Cl	inactive	inactive	–	–	1 µM (active)	inactive	–	–	–
CCc1nn(C)c(C(=O)NCc2ccc(C(C)(C)C)cc2)c1Cl	inactive	63.3 µM (active)	–	17.8 µM (active)	inactive	–	21.9 µM (active)	–	–
C=CC(=O)OCCCCOC(=O)C=C	inactive	inactive	–	–	inactive	35.6 µM (active)	inactive	–	–
CC(=O)OC1(c2ccccc2)CCN(CCc2ccccc2)CC1	inactive	0.727 µM (active)	–	–	inactive	inactive	25.1 µM (active)	–	–
CCC(C)(C)C(=O)OC1=C(c2ccc(Cl)cc2Cl)C(=O)OC12CCCCC2	inactive	inactive	–	–	14.2 µM (active)	–	inactive	–	–
C[C@@H]1O[C@@H](O[C@@H]2C=C3CC[C@@H]4[C@H](CC[C@]5(C)[C@@H](c6ccc(=O)oc6)CC[C@]45O)[C@@]3(C)CC2)[C@H](O)[C@H](O)[C@H]1O	inactive	inactive	–	–	inactive	inactive	inactive	–	–
N#CC(Cl)Cl	inactive	61.6 µM (active)	–	–	inactive	61.6 µM (active)	inactive	–	–
O=C(O)COc1nc(Cl)c(Cl)cc1Cl	inactive	6.48 µM (active)	–	51.5 µM (active)	–	–	inactive	–	–
C[As+](C)(C)CC(=O)[O-]	inactive	inactive	–	inactive	inactive	inactive	inactive	–	–
COC12CC[C@@]3(C[C@@H]1C(C)(O)C(C)(C)C)[C@H]1Cc4ccc(O)c5c4[C@@]3(CCN1CC1CC1)[C@H]2O5 (stereo partly specified)	inactive	2.23 µM (active)	–	–	–	inactive	–	–	–
CCCN(CCC)CCc1c[nH]c2ccccc12	inactive	0.351 µM (active)	–	inactive	inactive	27.9 µM (active)	–	–	–
N#Cc1ccccc1N	inactive	25.2 µM (active)	–	inactive	inactive	inactive	inactive	–	–
CC(c1ccc(O)cc1)c1ccc(O)cc1	inactive	33.4 µM (active) and inactive	–	59.3 µM (active) and 35.6 µM (active)	42 µM (active)	37.4 µM (active) and inactive	51.5 µM (active) and inactive	–	–
O=C1NCN(c2ccccc2)C12CCN(CC1COc3ccccc3O1)CC2 (stereo unspecified)	inactive	0.11 µM (active)	–	8.71 µM (active)	–	inactive	7.56 µM (active)	–	–
CCC[CH2][Sn]([CH2]CCC)([CH2]CCC)[O]C(=O)c1ccccc1	inactive	1.12 µM (active)	–	12.6 µM (active)	35.6 µM (active)	–	4.9 µM (active)	–	–
CC(C)C(=O)Cl	inactive	inactive	–	inactive	inactive	inactive	inactive	–	–
C[CH2][Hg][N]1C(=O)C2C(C1=O)C1(Cl)C(Cl)=C(Cl)C2(Cl)C1(Cl)Cl (stereo unspecified)	–	16.9 µM (active)	–	13.5 µM (active)	13.5 µM (active)	–	–	-0.312% [at 23.6 µM] (inactive)	–
